13 molecules from PubChem BioAssay (NCATS) can be followed below.

Inconclusive results are not listed. Values without a mark were called inactive. Active and inactive are the calls of the source. Calls come from the whole dose curve; as a rule, active = well fitted curve in the direction sought with a large enough effect; inconclusive = small, poorly fitted or top-dose-only effect, or another doubt; inactive = no such curve, though single readings can be large; an effect the other way counts as inactive or inconclusive.

Assay [1] deals with C33A. Description: Primary qHTS to identify gynecologic anti-cancer compounds using libraries of approved drugs and bioactive compounds (AID 1345084). Note: nearly all actives have a fitted effect of over 55% in size. To be noted: Gynecologic cancer cell panel viability, ATPlite luminescence, 48 h; series mostly up to 57.5 µM. In a few lines:
(§1)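 48 h compound exposure at 37 C, 5% CO2; five-point qHTS. ATPlite luminescence readout of cell ATP.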
On the technique in general: qHTS replaces the single test concentration by a dilution series.

Assay [2] relates to CAOV3. The assay is described as above. To be noted: Gynecologic cancer cell panel viability, ATPlite luminescence, 48 h; series mostly up to 57.5 µM. In a few lines:
as §1
(ATP-based viability assays read luminescence as a measure of living cells.)

For assay [3], the system named is CASKI. Described as above. Conditions: Gynecologic cancer cell panel viability, ATPlite luminescence, 48 h; series mostly up to 57.5 µM. In a few lines:
as §1

For assay [4], the system named is Es-2. Described as above. Conditions: Gynecologic cancer cell panel viability, ATPlite luminescence, 48 h; series mostly up to 57.5 µM. Summed up: as §1
Assay [5] relates to HeLa. Described as above. To be noted: Gynecologic cancer cell panel viability, ATPlite luminescence, 48 h; series mostly up to 57.5 µM. In a few lines:
as §1

For assay [6], the system named is Hek293T. Described as above. To be noted: Gynecologic cancer cell panel viability, ATPlite luminescence, 48 h, control line for the selectivity index; series mostly up to 57.5 µM. Summed up:
as §1

Assay [7] has as its system JEG-3. The description is as above. Conditions: Gynecologic cancer cell panel viability, ATPlite luminescence, 48 h; series mostly up to 57.5 µM. In a few lines:
as §1

Assay [8] deals with OV90. The description is as above. Conditions: Gynecologic cancer cell panel viability, ATPlite luminescence, 48 h; series mostly up to 57.5 µM. Summed up:
as §1

For assay [9], the system named is Tov-21-G. The description is as above. To be noted: Gynecologic cancer cell panel viability, ATPlite luminescence, 48 h; series mostly up to 57.5 µM. Summed up: as §1
Assay [10] deals with Tov112D. Described as above. To be noted: Gynecologic cancer cell panel viability, ATPlite luminescence, 48 h; series mostly up to 57.5 µM. Summed up:
as §1

In assay [11] the test system is SKOV3. The description is as above. To be noted: Gynecologic cancer cell panel viability, ATPlite luminescence, 48 h; series mostly up to 57.5 µM. Summed up: as §1
For assay [12], the system named is PA-1. Described as above. Conditions: Gynecologic cancer cell panel viability, ATPlite luminescence, 48 h; series mostly up to 57.5 µM. In a few lines:
as §1

The nature of assay [13]: qHTS assay to identify inhibitors of the type 1 interferon - major histocompatibility complex class I in skeletal muscle: Counter screen cell viability and HiBit confirmation (AID 1347412). Note: nearly all actives have a fitted effect of over 60% in size. Conditions: iHSKM muscle cells + IFN-b, HiBiT or CellTiter-Glo, 24 h. Summed up:
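Human myoblast knock-in line, 4.0 ng/ml IFN-beta stimulation, 24 h compound treatment. Endpoints: HiBiT lytic luminescence (HLA-B level) and CellTiter Glo (ATP). Dosing 12 concentrations, 3-fold steps, 46 uM highest final.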
% is set by controls: 0 for no effect and ±100 for the full control effect; potency is the fitted concentration of half-maximal effect.

Regarding `C=C[C@@]12COC(=O)C(=C)C1[C@@H](O)[C@H](C(=C)C(=O)OC)[C@@H](OC(=O)C(=C)CO)C2` (stereo partly drawn), the Potency entry in assay [1], in assay [2], in assay [3], in assay [4], in [5] and in assay [6] was “inactive” each time. The Potency entry in assay [7], in assay [8], in [9] and in assay [10] was “inactive” each time.
Turning to `OCC1OC(Oc2cc(O)cc(/C=C/c3ccc(O)cc3)c2)C(O)C(O)C1O` (stereo not drawn), the Potency result in assay [1], in [2], in assay [3], in assay [4], in [5] and in [6] was “inactive” each time. Moreover, the Potency result in assay [7], in assay [8], in assay [11] and in assay [10] was “inactive” each time.
On to `C=C1CCC2C(C)(C)C(O)CCC2(C)C1CCC(C)CCOC(C)=O` (stereo not drawn), for which the Potency result in assay [1], in assay [2], in assay [3], in assay [4], in assay [5] and in [6] was “inactive” each time. Besides, the Potency result in [7], in assay [8], in [9] and in [10] was “inactive” each time.
With `C=C1CCC2C(C)(C)CCC[C@]2(C)[C@H]1C/C=C(\CO)C(=O)C(=O)O` (stereo partly drawn), the Potency result in assay [1], in [2], in assay [3], in assay [4], in [5] and in [6] was “inactive” throughout. For the same molecule, the Potency result in [7], in assay [8], in [11], in assay [9] and in assay [10] was “inactive” each time.
Consider `CN(CCc1ccc(Nc2ncc(-c3cccnc3)s2)cc1)Cc1ccccc1`, for which the Potency result in assay [1], in assay [2], in [3], in [4], in [5] and in assay [6] was “inactive” in each case. Besides, the Potency entry in assay [7], in assay [8], in [9] and in [10] was “inactive” throughout.
In the case of `C=C1[C@@H]2CC[C@@H]3[C@@](CCC4C(C(=O)O)(C(=O)O)C[C@@H](O[C@@H]5O[C@H](CO)[C@@H](O)[C@H](O)[C@H]5OC(=O)CC(C)C)C[C@]43C)(C2)[C@H]1O` (stereo partly drawn), the Potency entry in assay [1], in assay [2], in assay [3], in assay [4], in [5] and in assay [6] was “inactive” each time. In addition, the Potency result in assay [7], in assay [8], in [11], in assay [9] and in assay [10] was “inactive” each time.
Consider `COCCOc1cnc2ccn([C@H](C)c3nnc4c(F)cc(-c5cnn(C)c5)cn34)c(=O)c2c1`, for which the Potency entry in assay [1], in [2], in assay [3], in [4], in [5] and in assay [6] was “inactive” in each case. Further, the Potency entry in assay [7], in assay [8], in [11], in assay [9] and in assay [10] was “inactive” each time.
`CCCCc1nc2cc(/C=C/C(=O)NO)ccc2n1CCN(CC)CC`: the Potency in assay [1] is 5.01 µM (active); in assay [2], 8.91 µM (active); in assay [3] it was 5.62 µM (active); in assay [4], 3.16 µM (active); in assay [5], 2.51 µM (active); in assay [6], 3.16 µM (active). Moreover, the Potency in assay [7] was 3.16 µM (active); in [12], 0.631 µM (active); in [11] it was 3.98 µM (active); in assay [9], 7.94 µM (active); in [10] it was 3.16 µM (active); in [13] (HiBiT), 1.11 µM (active). In assay [13] (Viability, at 45.9 µM (top of the series)), the activity change, negative = inhibition is 3.05%.
In the case of `CCCCc1ccc(C(=O)Nc2cc(-c3ccc(Cl)cc3)nn2-c2ccc(Cl)cc2)cc1`, the Potency entry in assay [1], in [2], in assay [3], in [4], in assay [5] and in assay [6] was “inactive” each time. Further, the Potency entry in assay [7], in [8], in assay [9] and in assay [10] was “inactive” each time.
Consider `CC(C)c1cc2c(c(O)c1O)[C@@]13CCCC(C)(C)[C@@H]1[C@H](OC3=O)C2=O`, for which the Potency result in assay [1], in assay [2], in assay [3], in assay [4], in assay [5] and in assay [6] was “inactive” each time. For the same molecule, the Potency entry in [7], in assay [8], in assay [11], in [9] and in assay [10] was “inactive” in each case.
Regarding `CC(=O)O[C@@H]1[C@@H](OC(=O)/C=C/c2ccccc2)[C@@H](OC(C)=O)[C@H](O[C@H]2[C@@H]3C=CO[C@@H](O[C@@H]4O[C@H](CO)[C@@H](O)[C@H](O)[C@H]4O)[C@@H]3[C@@]3(CO)O[C@@H]23)O[C@H]1C`, the Potency result in assay [1], in assay [2], in assay [3], in assay [4], in assay [5] and in [6] was “inactive” throughout. For the same molecule, the Potency result in [7], in [8], in assay [11], in assay [9] and in assay [10] was “inactive” in each case.
As to `COC(=O)c1ccnc(-c2cc(C(=O)NCCc3ccccc3)ccn2)c1`, the Potency entry in assay [1], in assay [2], in [3], in [4], in [5] and in [6] was “inactive” each time. In addition, the Potency result in [8], in assay [12], in [11], in [9] and in [10] was “inactive” throughout.
In the case of `Cc1cc(N2CCN([C@@H]3CN[C@H](C(=O)N4CCSC4)C3)CC2)n(-c2ccccc2)n1`, the Potency entry in [1], in assay [2], in assay [3], in [4], in assay [5] and in assay [6] was “inactive” each time. Besides, the Potency result in assay [8], in assay [9] and in assay [10] was “inactive” throughout.
